# Measurements published in PubChem BioAssay AID720511 (Broad Institute, 2013).
# About 1,300 (0.37%) of roughly 350,000 compounds were called active. The list comes from a sample in which actives are over-represented; it also holds similar structures and randomly drawn compounds. Unmarked numbers belong to inactive results.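 Rule for the calls: active = mean added fluorescence quench of at least 8% versus neutral control, with both replicates also reaching 8%; inconclusive = only one of the mean or replicate conditions met; inactive = mean below 8% and not both replicates reaching 8%.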
# Experiment: F508del CFTR correction, initial screen, CFBE line, single point (AID 720511);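 note: cells transiently co-express mutant CFTR-F508del with the halide-sensitive YFP; corrector assay measuring rescue of mutant channel to the surface after 24 h compound exposure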
# Details: CFBE cells, YFP halide quenching, at 7.58 µM, hits give high values
row,Compound,activity (quench increase)
1,COC(=O)C1=C(c2ccc(OCc3ccccc3)cc2)C[C@@H]2CC[C@H]1N2C(=O)NCc1ccc(Cl)cc1,4.11%
2,C/C=C/c1ccc(C2[C@@H]3CN(Cc4cncnc4)C[C@H]2N3)cc1 (stereo not given in full),"2.42% [% fluorescence drop versus neutral controls, stimulated with forskolin plus potentiator P3]"
3,C[C@]12CCC3C(CC[C@H]4[C@H](O)[C@H](O)CC[C@]34C)C1CC[C@@H]2O (stereo not given in full),0.916%
4,C[C@]12CCC3C(CC[C@H]4[C@H](O)[C@H](O)CC[C@]34C)C1CCC2=O (stereo not given in full),11.1% (active)
5,C[C@]12CCC3C(CC[C@H]4C[C@@H](O)CC[C@]34C)C1C[C@@H](O)[C@H]2O (stereo not given in full),1.25%
